Compounds with a hit are over-represented: about 3.9% of the library has one in this group of screens.
GBA mod: Glucocerebrosidase; Lysosomal acid glucosylceramidase (Homo sapiens), P04062; purified enzyme, resorufin glucoside fluorescence (screen aimed at inhibitors), 20 min; Potency, µM; 1.1% of 48,000 active; in the data active means potency below about 15 µM; inconclusive means mostly about 16 µM to 33 µM;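 further: the screen sought inhibitors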
Target sequence (P04062 whole entry, looked up): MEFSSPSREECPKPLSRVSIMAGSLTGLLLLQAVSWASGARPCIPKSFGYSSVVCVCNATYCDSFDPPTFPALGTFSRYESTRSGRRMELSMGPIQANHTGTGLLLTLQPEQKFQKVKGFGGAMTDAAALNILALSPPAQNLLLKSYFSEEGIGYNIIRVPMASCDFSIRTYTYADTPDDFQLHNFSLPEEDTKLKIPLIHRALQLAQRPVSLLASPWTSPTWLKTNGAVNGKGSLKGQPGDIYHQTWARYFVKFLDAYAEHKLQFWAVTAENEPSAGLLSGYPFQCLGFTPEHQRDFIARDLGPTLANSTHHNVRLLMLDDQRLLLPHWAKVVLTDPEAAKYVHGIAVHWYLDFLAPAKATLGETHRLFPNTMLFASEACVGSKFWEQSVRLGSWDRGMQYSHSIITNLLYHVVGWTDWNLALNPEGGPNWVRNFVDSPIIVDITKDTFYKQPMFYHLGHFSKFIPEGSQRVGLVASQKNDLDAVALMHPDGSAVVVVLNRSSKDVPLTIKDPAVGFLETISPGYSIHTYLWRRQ
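Normal human glucocerebrosidase (0.2 nM final) was assayed with resorufin β-D-glucopyranoside (30 uM final) in 50mM citric acid/KH2PO4, 10mM sodium taurocholate, 0.01% tween-20, pH 5.9. Compounds were titrated; fluorescence (Ex 548, Em 600) read after 20 min at RT.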
FLuc inh: qHTS Assay for Inhibitors of Firefly Luciferase; purified firefly luciferase, luminescence, 8 min; 2.2% of 72,000 active; Luciferin 4-monooxygenase (Photinus pyralis), P08659; Potency, µM (titrated, usually from 57.1 µM), for inactives: at the highest dose activity change, negative = inhibition, usual class: inhibitors; further: on the % scale 0 is the no-effect control and ±100 the full control effect; nearly all actives have a fitted effect of over 40% in size
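Luminescence read-out after 8 min at room temperature; enzyme reaction used luciferin plus 10 uM ATP (linear range) in imidazole buffer pH 7.2 with KCl, MgCl2, Tween 20 and BSA. Each sample was run as a titration.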
PK Bst: Pyruvate Kinase; purified pyruvate kinase, luminescence ATP production; ribose 5-phosphate activator present at AC10; Potency, µM; 1.2% of 51,000 active; AID 361, 2006; in the data active means potency below about 11 µM; inconclusive means mostly about 12 µM to 25 µM;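 the screen sought inhibitors and activators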;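 further: scaled between full activation by ribose 5 phosphate and full inhibition by luteolin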
ERK AVP inh: qHTS Assay for Inhibitors of the ERK Signaling Pathway using a Homogeneous Screening Assay. HEK293-V1b, vasopressin-stimulated pERK AlphaScreen. Potency, µM (titrated, usually from 57.5 µM), for inactives: at the highest dose activity, negative = inhibition, most hits filed as inhibitors. 0.99% of 72,000 active. AID 995, 2007; further: on the % scale 0 is the no-effect control and ±100 the full control effect; nearly all actives have a fitted effect of over 55% in size
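V1b-HEK293 cells; cpd 30 min 37C; 25 nM vasopressin 5 min; lyse 10 min; AlphaScreen beads 5 hr RT. Normalized to DMSO basal and 25 nM vasopressin; AC50 by Hill fit.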
The depositor's hits bear a star; i = inactive; ? = inconclusive; nt = no result given; [ ] = another dose, or the depositor's remark. Unless noted, the call rests on the fitted dose curve; in most records, active means well fitted curve in the direction sought with a large enough effect; inconclusive means small, poorly fitted or top-dose-only effect, or another doubt; inactive means no such curve, though single readings can be large; an effect the other way counts as inactive or inconclusive. Potency means the concentration at half of the fitted maximal effect.

SMILES	GBA mod	FLuc inh	PK Bst	ERK AVP inh
CN(C)c1ccc(-c2nc3ccccc3n2C)cc1	?	0.631µM*	1.11*	-24.5%
CN(C)Cc1ccccc1-c1nccc(N(C)Cc2ccco2)n1	nt	-2.2%[2.29 µM]	nt	1.9%
Cc1ccc2ccccc2c1CSc1nc(N)nc2c1ncn2CC(C)C	nt	2.8%[11.4 µM]	nt	23.6%[11.5 µM]
COc1cccc(-c2cncnc2NCc2cccs2)c1	nt	0.1%[2.29 µM]	nt	10µM*
CCOC(=O)c1ccc(-n2c(=S)sc3c(=O)[nH]c(C)nc32)cc1	6.79*	-3.2%	>57	26.6%
C=CCNC(=O)c1ccc(Cl)cc1Cl	>76.9	0.3%	7.33*	-4.0%
CCOC(=O)c1cnc2c(-c3ccccc3)cnn2c1N	>76.9	2.51µM*	2.31*	-7.1%
c1csc(-c2nc3ccccc3[nH]2)c1	>76.9	?	nt	-11.2%
CCC1OC(=O)C(C)[C@@H](O[C@H]2C[C@@](C)(OC)C(O)C(C)O2)C(C)[C@@H](O[C@@H]2OC(C)CC(N(C)C)C2O)[C@@](C)(O)CC(C)CN(C)C(C)C(O)[C@]1(C)O (some centres undefined)	nt	nt	nt	-7.1%
Cc1c(N=C/C=C/c2ccccc2)cnn1C	>76.9	15.8µM*	nt	-6.1%
O=C(CCn1c(=O)sc2ccccc21)Nc1nccs1	>76.9	20µM*	nt	19.5%
COC(=O)c1[nH]c2ccc(C)cc2c1NC(=O)CN1CCCCC1C (centres undefined)	>76.9	2.1%	>57	3.9%
COc1ccc(CNC(=O)c2cc(-c3ccccc3OC)on2)cc1	11*	-11.7%	>57	5.0%
CC(C)c1ccc(/C=C2\C=C(c3ccc4ccccc4c3)OC2=O)cc1	nt	2.1%[11.4 µM]	nt	-19.8%[11.5 µM]
Cc1cccc(N2CCN(C(=O)CSCc3c(C)noc3C)CC2)c1C	>76.9	2.6%	>57	25.1µM*
Cc1nc2cnc(N(C)C)nc2n(CCc2ccccc2)c1=O	nt	0.0%[11.4 µM]	nt	?
O=C(Nc1ccc2nc(-c3cccnc3)[nH]c2c1)c1ccco1	nt	15.8µM*	nt	-13.9%
COc1cccc(Cn2c(=O)c(C)nc3cnc(N(C)C)nc32)c1	nt	0.3%[11.4 µM]	nt	-16.3%
CO/N=C1/c2cc(OC)ccc2O[C@@H](c2cccc(OC)c2)[C@H]1O	nt	-1.5%[11.4 µM]	nt	7.6%[11.5 µM]
Cc1ccc(C2=N/C(=C/N3CCOCC3)C(=O)O2)cc1	>76.9	20µM*	nt	5.4%
COc1ccc(C(=O)Oc2ccc(/C=N/O)cc2)cc1	nt	12.6µM*	nt	-9.0%
COc1cccc(-c2ccc(-c3noc(-c4ccccc4F)n3)c(OC)n2)c1	10.4*	2.0%	>57	35.7%
CC(=O)OC1C[C@]2(C)[C@@H](CC(O)C3[C@]4(C)CCC(O)C(C)[C@@H]4CC[C@]32C)/C1=C(/CCC=C(C)C)C(=O)O (some centres undefined)	nt	nt	nt	6.8%
O=C(Nc1nnc(-c2ccccc2Cl)o1)c1ccco1	>76.9	12.6µM*	nt	3.6%
CCCn1c(C)nc2c(N3CCC(N(C)C)C3)nc(C)nc21 (centres undefined)	nt	nt	nt	-14.5%
SMILES	GBA mod	FLuc inh	PK Bst	ERK AVP inh
Cc1cc(N)c(-n2cc3c(=O)n(C)c(=O)n(C)c3c2)cc1C	>76.9	-15.3%	>11.4	3.2%
OCCN1CCN(c2nc(-c3ccccc3)nc3c2oc2ccccc23)CC1	i	2.8%	5.97*	?
Cc1ccc(C(O)c2nc3ccccc3n2C(C)C)cc1 (centres undefined)	>76.9	1.1%	>57	5.1%
CC(=O)OC[C@@H]1O[C@H](C/C=N\O[C@@H](C)CN2CCCCc3nc(C)c(C)cc32)C=C[C@@H]1OC(C)=O	nt	-0.1%[11.4 µM]	nt	6.6%[11.5 µM]
CCCn1c(=O)c(C(=O)Nc2nnc(C)s2)c(O)c2ccccc21	>76.9	3.2%	>57	-8.0%
CCOC(=O)c1c(C)nc2sccn12	>76.9	-0.1%	>11.4	?
Cc1ccccc1-c1cncnc1NCc1cccs1	nt	1.0%[2.29 µM]	nt	25.1µM*
COc1cc(=O)n(C)c2cc(N(C)C)ccc12	nt	-2.6%	4.87*	-18.9%
O=C(Nc1ccc2nc(-c3ccco3)[nH]c2c1)c1cccs1	>76.9	12.6µM*	10.1*	-28.5%
CCc1ccc2oc(-c3cccc(NC(=O)c4cccnc4)c3)nc2c1	?	5.01µM*	4.06*	25.1µM*
O=C(Nc1ccc(N2CCN(C(=O)c3ccccc3)CC2)cc1)c1cc2ccccc2o1	>76.9	2.5%	>57	1µM*
Cc1ccc(-n2cc3c(=O)n(C)c(=O)n(C)c3c2)cc1C	>76.9	-16.1%	10*	-9.7%
Fc1cc2nc(-c3ccncc3)[nH]c2cc1F	13.5*	-17.0%	i	2.1%
COc1ccccc1NC(=O)CSc1nnc(-c2ccccn2)n1Cc1ccco1	>76.9	1.9%	nt	-21.9%
Cc1ccc2nc(-c3cccc(NC(=O)c4ccco4)c3)[nH]c2c1	>76.9	10µM*	6.36*	-11.4%
O=C(O)c1cc(-c2ccco2)nc2ccccc12	>76.9	-18.2%	>57	-10.6%
CCOC(=O)C1=C(C)NC(SCC(=O)Nc2cc(C)on2)=C(C#N)C1c1cccs1 (centres undefined)	1.9*	-0.6%	>57	15.7%
COc1ccc(OCC(=O)N(C)Cc2ccccc2)cc1	nt	-1.7%	nt	?
CCn1c(Oc2ccc(Oc3ncc(Cl)cc3Cl)cc2)nc2c1c(=O)n(C)c(=O)n2C	>76.9	2.1%	>57	23.6%
CN1CCN([C@@H]2Cc3ccccc3Sc3ccc(Cl)cc32)CC1	nt	0.4%	nt	-1.1%
COc1ccc(-c2noc(CSc3nnc(-c4ccncc4)n3-c3ccc(F)cc3)n2)cc1OC	>76.9	-1.0%	>57	25.1µM*
CCS(=O)(=O)Nc1ccc(-c2nnc(SCC(=O)c3cccc(OC)c3)o2)cc1	10.7*	2.0%	>57	-16.1%
CC(C)(C)c1ccc(-c2cc(N)n[nH]2)cc1	nt	12.6µM*	nt	nt
Cn1c(=O)c2cc(S(=O)(=O)N3CCOCC3)ccc2n(C)c1=O	>76.9	3.0%	>57	12.2%
O=C(C[C@@H](C(=O)O)N1CCOCC1)c1ccccc1	nt	-0.5%[11.4 µM]	nt	-8.3%[11.5 µM]
SMILES	GBA mod	FLuc inh	PK Bst	ERK AVP inh
Cc1ccc(-c2nc3ccccc3[nH]2)s1	nt	5.01µM*	nt	-24.1%
COc1cc(OC)c(OC)cc1CN(C)CCc1ccccn1	15.1*	2.8%	>57	-1.3%
Cc1noc(C)c1CSCC(=O)N1CCN(c2ccc(F)cc2)CC1	>76.9	0.7%	>57	14.4%
O=C(Nc1ccc2oc(-c3ccccc3)nc2c1)c1cccnc1	>76.9	-8.8%	nt	-1.4%
Cc1cc(C)nc(NC2=NCC(=O)N2c2ccc3c(c2)OCCO3)n1	>76.9	0.5%	>57	-15.2%
COc1cccc(-c2cc(NCc3cccs3)ncn2)c1	nt	-17.1%[2.29 µM]	nt	25.1µM*
Cc1nnc(NC(=O)C2CCN(c3nnnn3-c3ccccc3)CC2)s1	8.69*	1.5%	>57	7.6%
CCC(=O)Nc1cc2nn(-c3ccc(OC)cc3)nc2cc1C	>76.9	1.26µM*	3.44*	-22.0%
COCCn1c(=O)c(-c2ccccc2)nc2cnc(Oc3ccccc3)nc21	nt	-0.6%[11.4 µM]	nt	-1.1%
CCCC[C@@H]1C[C@H]1[C@@H](NP(=O)(c1ccccc1)c1ccccc1)c1ccccc1OC	nt	nt	nt	-20.6%
Cc1cc2nc(SC(C)C(=O)O)[nH]c2cc1C (centres undefined)	>76.9	10µM*	nt	-7.3%
COc1ccc(N2C(=O)C(Cl)=C(N(CCO)Cc3ccccc3)C2=O)cc1	>76.9	-4.9%	>57	12.6µM*
Cc1ccnc(Nc2nc(-c3c(C)nc4sccn34)cs2)c1	>76.9	15.8µM*	10.8*	25.1µM*
COc1cccc(-c2nccc(NCc3ccccc3)n2)c1	nt	-20.5%[2.29 µM]	nt	10µM*
N[C@@H](Cn1cc(F)c(=O)[nH]c1=O)C(=O)O	nt	-0.3%	nt	6.6%
O=C1C=C[C@@H](O)[C@H]2[C@@H]3C(=O)N(Cc4ccc5c(c4)OCO5)C(=O)[C@@H]3CC[C@H]12	nt	-1.5%[11.4 µM]	nt	13.8%[11.5 µM]
CCOC(=O)c1cnn(-c2ccccn2)c1N	>76.9	-29.6%	i	19.4%
